Vaccinia mCherry – qHTS for Stage-Specific Inhibitors of Vaccinia Orthopoxvirus: mCherry Reporter Primary qHTS. AID 720579, 2013. Potency, µM (doses to about 36.5 µM), most hits filed as inhibitors. 310,000 compounds, 0.63% hits. Vaccinia virus mCherry reporter infection, fluorescence; calls by dose curve; tested in A549 cells; further: nearly all actives have a fitted effect of over 35% in size
HCMV antiviral – qHTS Assay for inhibitors of the human cytomegalovirus (HCMV); activity change, negative = inhibition, % at 57.5 µM; AID 1259415, 2018; 410,000 compounds, 4.5% hits; HFF cells, HCMV-luciferase reporter, 72 h; hits give low values; in the data active means activity change below about -60%; inconclusive means no clear call, values can overlap the other calls; inactive means above about -39%
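Two compound doses tested in HFFs infected with HCMV-luciferase, MOI 1 PFU/cell, 72 h at 37C. Lysate luminescence read with OneGlo; data normalized against buffer-only and 10uM Salinomycin inhibitor controls.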
VACV Venus inh – qHTS for Stage-Specific Inhibitors of Vaccinia Orthopoxvirus: Venus Reporter Primary qHTS | Vaccinia virus Venus reporter expression, fluorescence | Potency, µM (doses to about 36.5 µM), most hits filed as inhibitors | 330,000 compounds, 0.46% hits | AID 720580, 2013; calls by dose curve; tested in A549 cells; further: nearly all actives have a fitted effect of over 30% in size
FMDV antiviral – High Throughput Screening for Foot and Mouth Disease Virus Antivirals; Potency, µM (titrated, usually from 57.9 µM), usual class: inhibitors; AID 1159524, 2015; FMDV antiviral cell-based qHTS; 410,000 compounds, 1.2% hits; calls by dose curve; tested in HEK293T cells; further: read-out not given here; nearly all actives have a fitted effect of over 45% in size
FBPA Giardia inh – qHTS Assay for Inhibitors of Fructose-1,6-bisphosphate Aldolase from Giardia Lamblia; 290,000 compounds, 0.71% hits; purified Giardia FBPA; Potency, µM (top dose mostly 59.6 µM), actives largely listed as inhibitors; AID 2451, 2010; A8B2U2; further: nearly all actives have a fitted effect of over 55% in size
Target sequence (A8B2U2 whole entry, looked up): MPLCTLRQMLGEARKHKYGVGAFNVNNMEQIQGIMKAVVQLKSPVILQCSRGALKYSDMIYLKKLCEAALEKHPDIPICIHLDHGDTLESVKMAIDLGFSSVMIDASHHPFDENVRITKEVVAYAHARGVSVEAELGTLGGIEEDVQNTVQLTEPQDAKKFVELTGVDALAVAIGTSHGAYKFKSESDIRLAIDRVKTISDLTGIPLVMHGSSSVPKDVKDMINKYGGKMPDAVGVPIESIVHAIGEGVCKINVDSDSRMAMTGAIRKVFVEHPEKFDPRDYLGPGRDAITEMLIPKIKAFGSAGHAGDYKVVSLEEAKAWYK
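Giardia FBPA (40 nM reagent) was preincubated 10 min at RT with compound (up to 57.5 uM final), then substrate plus GAPDH/TPI/NAD/arsenate coupling system with diaphorase/resazurin was added; resorufin fluorescence (525/598 nm) was read after 20 min.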
HCV inh – qHTS Assay for Inhibitors of Hepatitis C Virus (HCV). AID 651820, 2012. Huh7.5.1 HCVcc-Cre infection, luciferase reporter, 44 h. Potency, µM (doses to about 41.8 µM), usual class: inhibitors. 340,000 compounds, 3.4% hits
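After 44 h co-culture of compound, cells and HCVcc-Cre (~0.5 moi), substrate is added for 15 min at room temperature and luciferase measured over 15 sec. Cells were seeded at 1,000/well and pre-cultured 4 h.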
HCV inh confirm – qHTS Assay for Inhibitors of Hepatitis C Virus (HCV): Confirmation Assay for Cherry-picked Compounds | 640 compounds, 78% hits | AID 720575, 2013 | Potency, µM (doses to about 41.8 µM), usual class: inhibitors | shares compounds with HCV inh | HCVcc-Cre infectious virus cell assay, luciferase, inhibition; further: nearly all actives have a fitted effect of over 80% in size
HCV cytotox – qHTS Assay for Inhibitors of Hepatitis C Virus (HCV): Cytotoxicity Counterscreen for Cherry-picked Compounds. Potency, µM (highest dose often 41.8 µM), hits mostly inhibitors. shares compounds with HCV inh. HCV host cell line cytotoxicity counterscreen. 640 compounds, 22% hits;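 further: 44 h compound exposure; nearly all actives have a fitted effect of over 55% in size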
Each line names hits and unclear results; the compound was inactive in the other large screens (follow-up assays come after a bar, where shown). Rows were chosen to be rich in hits. Some 7.5% of all compounds tested hit in one or more screens of this group. Unless noted, the call rests on the fitted dose curve; in most records, active means well fitted curve in the direction sought with a large enough effect; inconclusive means small, poorly fitted or top-dose-only effect, or another doubt; inactive means no such curve, though single readings can be large; an effect the other way counts as inactive or inconclusive.

COc1ccc(Cc2c(-c3ccccc3)nc3ccc(Br)cn23)c(C)c1	none (no result: FBPA Giardia inh, HCV inh)
c1coc(CNc2nc3nonc3nc2NCc2ccco2)c1	HCMV antiviral -72, FMDV antiviral inconclusive, FBPA Giardia inh inconclusive, HCV inh inconclusive | HCV inh confirm 2.2µM | HCV cytotox inactive
COc1ccc(NS(=O)(=O)c2ccc3nc(COc4ccc5ccccc5c4)[nH]c3c2)cc1	Vaccinia mCherry inconclusive, HCMV antiviral inconclusive, VACV Venus inh 28µM, FMDV antiviral inconclusive, HCV inh 7.9µM | HCV inh confirm 20µM | HCV cytotox inactive
Cc1ccc(CN(Cc2ccccc2)C(=S)Nc2ccccc2C)o1	HCV inh 3.2µM | HCV inh confirm inactive | HCV cytotox inactive
CC1(C)CC(=O)c2c(O)cc(OCC(=O)Nc3ccc(CCO)cc3)cc2O1	HCV inh 5µM | HCV inh confirm 14µM | HCV cytotox inactive
Cc1oc(-c2cc3c(cc2Cl)OCO3)nc1CN1CCCC1c1ccc(F)cc1 (centres undefined)	none
COc1ccccc1N1CCN(C(=O)NCc2ccc(Cl)cc2)CC1	HCV inh inconclusive
O=C(Cn1cc2ccccc2n1)N1CCOc2ccc(C(O)C3CCCCC3)cc2C1 (centres undefined)	none (no result: HCMV antiviral, FBPA Giardia inh, HCV inh)
COC(=O)c1c(NC(=O)c2ccn(C)n2)sc2c1CCC2	HCV inh 2.8µM (no result: Vaccinia mCherry, VACV Venus inh) | HCV inh confirm 0.89µM | HCV cytotox inactive
Cc1cc(Cl)ccc1OCC(=O)Nc1ccccc1CO	HCV inh 3.2µM | HCV inh confirm 7.9µM | HCV cytotox inactive
CCCc1cc2c(=O)c(-c3ccc4c(c3)OCCO4)c(C)oc2cc1OS(C)(=O)=O	Vaccinia mCherry inconclusive, HCMV antiviral inconclusive, VACV Venus inh inconclusive, FMDV antiviral inconclusive, HCV inh 2.2µM | HCV inh confirm 11µM | HCV cytotox inactive
N=c1c(C(=O)NCc2ccc3c(c2)OCO3)cc2c(=O)n3ccccc3nc2n1Cc1cccnc1	HCV inh 6.3µM (no result: Vaccinia mCherry, VACV Venus inh) | HCV inh confirm 14µM | HCV cytotox inactive
CSCc1ccc(C(=O)OCc2nc3ccccc3s2)o1	none (no result: FBPA Giardia inh)
CC(=O)Nc1ccc(-c2cn3cc(C)ccc3n2)cc1	none
O=C(C1CCN(S(=O)(=O)c2cccc3cccnc23)CC1)N1CC=C(c2ccccc2)CC1	none (no result: Vaccinia mCherry, HCMV antiviral, VACV Venus inh, FMDV antiviral, HCV inh)
O=C(Nc1ccc(Cl)cc1)N[C@@H]1c2c(ccc3ccccc23)OC[C@@H]1CO	HCMV antiviral inconclusive, HCV inh inconclusive (no result: Vaccinia mCherry, VACV Venus inh) | HCV inh confirm inconclusive | HCV cytotox inconclusive
COC(=O)C1=C(C)N(Cc2ccccc2)[C@]23O[C@](C(=O)OC)(C(=O)N2C1c1ccccc1)C1C(=O)N(C)C(=O)C13 (some centres undefined)	none (no result: Vaccinia mCherry, HCMV antiviral, VACV Venus inh, FMDV antiviral, HCV inh)
CCOc1cc(/C=C/C(=O)Nc2ccc(C(=O)NCCN(CC)CC)cc2)ccc1OCC(C)C	HCMV antiviral -114, FMDV antiviral inconclusive, HCV inh 3.2µM (no result: Vaccinia mCherry, VACV Venus inh) | HCV inh confirm 16µM | HCV cytotox 35µM
CCC(C)Nc1nc2c(c(=O)n(C)c(=O)n2C)n1Cc1ccc(Cl)cc1 (centres undefined)	none
COc1ccc(Nc2ccc3c(c2)=NC2(CCCCC2)[N+]=3[O-])cc1	Vaccinia mCherry inconclusive, HCMV antiviral -98, VACV Venus inh inconclusive, FMDV antiviral inconclusive, FBPA Giardia inh inconclusive, HCV inh 5µM | HCV inh confirm 18µM | HCV cytotox 16µM
COC(=O)c1cc(C(=O)c2ccc(Cl)cc2)n2c(=O)/c(=C\N(C)C)sc12	Vaccinia mCherry inconclusive, HCV inh 2.8µM | HCV inh confirm 7.9µM | HCV cytotox inactive
O=C(/C=C/c1ccccc1)Nc1cccc(C(=O)NCCCCc2ccccc2)c1	HCV inh 2.5µM (no result: FBPA Giardia inh) | HCV inh confirm 11µM | HCV cytotox inactive
O=C(c1ccccc1)N1CCC(c2nc(-c3ccc(S(=O)(=O)NCC4CCCO4)cc3)no2)CC1 (centres undefined)	Vaccinia mCherry inconclusive, HCMV antiviral -89, VACV Venus inh inconclusive, HCV inh 2.8µM (no result: FMDV antiviral) | HCV inh confirm 3.5µM | HCV cytotox 8.9µM
